Screens as filed in PubChem BioAssay.
Only some compounds are listed: those with a hit (about 1.3% of all), similar ones and a draw of the others.
LRH-1 inv ag: inverse agonists of human LRH-1 (NR5A2); HEK293T StAR-luciferase reporter, LRH-1 transfected, 24 h; inhibition, % at 3.6 µM; 360,000 compounds, 0.13% hits; AID 602396;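 active = inhibition above the mean inhibition of all tested compounds plus 3 SD, cut at about 73% in these data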
NCOA3 inh: human NCOA3 inhibition. Q9Y6Q9. HEK293 GAL4-SRC3 luciferase reporter, luminescence. inhibition, % at 3.6 µM. 360,000 compounds, 0.17% hits;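 active = inhibition above a per-campaign cutoff, the mean of all compounds plus 3 SD, cut at about 60% in these data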;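 note: higher means less SRC3-driven luciferase light from the GAL4 reporter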
SRC1 inh: human NCOA1 inhibition; HEK293 GAL4-SRC1 luciferase reporter, luminescence; inhibition, % at 3.6 µM; Q15788; 360,000 compounds, 0.12% hits;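 active = inhibition above the campaign mean plus 3 SD, with each screening campaign given its own cutoff, cut at about 60% in these data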
NCOA2 inhibitor: inhibits human steroid receptor coactivator 2. Q15596. HEK293 GAL4-SRC2 luciferase reporter, luminescence. inhibition, % at 9 µM. 370,000 compounds, 0.17% hits. AID 651957;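 active = inhibition above the mean inhibition of all tested compounds plus 3 SD, set per campaign, cut at about 52% in these data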
Gli-Sufu antag: antagonists of Gli-Sufu signaling | 340,000 compounds, 0.74% hits | Sufu-KO-LIGHT fibroblasts, Gli luciferase reporter luminescence | inhibition, % at 5 µM;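 active = inhibition above about 55%, limit read from the data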
NR2F2 inh: NR2F2 (human) inhibition, primary screen; P24468; 370,000 compounds, 0.7% hits; HEK293T NGFI-A luciferase reporter, luminescence; inhibition, % at 8.6 µM;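 active = inhibition above a per-plate cutoff, mean inhibition of test wells between control levels plus 3 SD, cut at about 38% in these data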;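 note: cells cotransfected with COUP-TFII expression vector driving the NGFI-A reporter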
VP16 Luc counter: VP16 inhibition counter-screen for COUP-TFII; shares compounds with NR2F2 inh; HEK293 Gal4-VP16 luciferase reporter, luminescence; inhibition, % at 8.5 µM; 2,500 compounds, 25% hits; in the data active = inhibition above about 13%
NR2F2 inh conf: COUP-TFII (NR2F2) inhibition, confirmation assay; shares compounds with NR2F2 inh; HEK293 NGFI-A luciferase reporter, luminescence; inhibition, % at 8.5 µM; 2,500 compounds, 45% hits; AID 687008;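 active = mean inhibition over three repeats above a set limit taken from the earlier primary screen, cut at about 38% in these data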
Large screens that a line does not name were inactive (follow-up assays come after a bar, where shown).

COc1ccc(-c2noc(CCCC(=O)O)n2)cc1	NCOA2 inhibitor 77, NR2F2 inh 83 | VP16 Luc counter 81 | NR2F2 inh conf 80
CC1CC(C)(C)Nc2ccc(OC(=O)c3ccco3)cc21 (stereo unspecified)	NCOA2 inhibitor 58.4, NR2F2 inh 44.6 | VP16 Luc counter 17.6 | NR2F2 inh conf inactive
c1ccc2c(c1)N=C(N1CCN(Cc3ccc4c(c3)OCO4)CC1)c1ccccc1S2	none (no result: LRH-1 inv ag, NCOA3 inh, SRC1 inh, Gli-Sufu antag)
C=CCn1c(COc2ccc(C)cc2)nnc1SCc1ccc([N+](=O)[O-])cc1	none (no result: LRH-1 inv ag, NCOA3 inh, SRC1 inh, Gli-Sufu antag)
Cc1ccc(NC(=O)c2ccc(OCc3c(C)noc3C)cc2)cc1C	NR2F2 inh 38.1 | VP16 Luc counter inactive | NR2F2 inh conf inactive
O=C(OCC#CCSc1nnc(-c2ccccc2)o1)c1ccc(F)cc1	none (no result: LRH-1 inv ag, NCOA3 inh, SRC1 inh, NCOA2 inhibitor, Gli-Sufu antag)
O=C(CC1(O)C(=O)Nc2ccccc21)c1ccccc1 (stereo unspecified)	none
COCCn1c(C)c(C)c2c(NCCc3ccccc3)ncnc21	NR2F2 inh 46.8 | VP16 Luc counter inactive | NR2F2 inh conf 64.1
CCOC(=O)c1sc(Nc2ccccc2Cl)nc1C	none
COC(=O)[C@]12C[C@H](CC(=O)NCCC(C)C)C(=O)N(Cc3cccc4ccccc34)C1=C[C@H](C1CCCC1)O[C@@H]2C	none (no result: LRH-1 inv ag, NCOA3 inh, SRC1 inh, Gli-Sufu antag)
O=C(C1=C[C@@H](c2coc3ccccc3c2=O)C[C@@H](OCc2ccc(CO)cc2)O1)N1CCN(Cc2ccc3c(c2)OCO3)CC1	none
COc1ccc2c(c1)[nH]c1c(N3CCSCC3)ncnc12	none
CC(CCN1CCC(C(O)(c2ccccc2)c2ccccc2)CC1)Oc1cccc(Cl)c1 (stereo unspecified)	none (no result: LRH-1 inv ag, NCOA3 inh, SRC1 inh, Gli-Sufu antag)
c1ccc(-c2nc(N3CCCCCC3)c3ccccc3n2)nc1	LRH-1 inv ag 94, NR2F2 inh 38 | VP16 Luc counter inactive | NR2F2 inh conf inactive
CCOc1ccc(-c2cc(CCCC(=O)Nc3cccc(OC)c3)no2)cc1	NCOA2 inhibitor 55, NR2F2 inh 42 | VP16 Luc counter inactive | NR2F2 inh conf inactive
Cc1sc(NC(=O)CCCC(=O)O)c(C(N)=O)c1-c1ccccc1	NCOA2 inhibitor 75, NR2F2 inh 60 | VP16 Luc counter 47 | NR2F2 inh conf inactive
N#CC(C#N)=C(Nc1ccc(F)cc1)SCc1cccc(Br)c1	Gli-Sufu antag 64.4, NR2F2 inh 52.2 | VP16 Luc counter inactive | NR2F2 inh conf 38.3
O=C(NCc1cccnc1)c1ccc(-c2ccc(F)c(F)c2)c2ccoc12	NR2F2 inh 67.7 (no result: Gli-Sufu antag) | VP16 Luc counter inactive | NR2F2 inh conf 49.5
Cc1c(C(=O)NCc2ccc(C(C)C)cc2)sc(=O)n1Cc1ccc(S(=O)(=O)N(C)C)cc1	NR2F2 inh 68 (no result: Gli-Sufu antag) | VP16 Luc counter inactive | NR2F2 inh conf 64
COCC(C)n1c(C)cc(C(=O)CSc2nnnn2C2CCCC2)c1C (stereo unspecified)	NR2F2 inh 41 | VP16 Luc counter inactive | NR2F2 inh conf inactive
COc1ccc(C(CNc2ncnc3sccc23)N(C)C)cc1OC (stereo unspecified)	none
C=CCN1C(=O)[C@@H](CC(=O)NCCCN2CCCC2=O)[C@]2(C(=O)OC)CCCCC=C12	none (no result: LRH-1 inv ag, NCOA3 inh, SRC1 inh, Gli-Sufu antag)
O=C(N/N=C/c1ccc([N+](=O)[O-])o1)c1ccc2c(c1)OCO2	NCOA2 inhibitor 67, NR2F2 inh 54 | VP16 Luc counter 45 | NR2F2 inh conf 44
Cc1ccc(C2(c3ccc(C)cc3)CC2C(=O)Nc2ccc([N+](=O)[O-])cc2O)cc1 (stereo unspecified)	NR2F2 inh 67 | VP16 Luc counter inactive | NR2F2 inh conf inactive
CCN(CC)c1ccc2nc3ccc(N)cc3[n+](-c3ccccc3)c2c1	LRH-1 inv ag 87, NCOA3 inh 67, Gli-Sufu antag 93, NR2F2 inh 77 | VP16 Luc counter 21 | NR2F2 inh conf 73
C=C1C(=O)OC2CC1C(OC(C)=O)CC(C)=CCCC(C)=CCCC2(C)O (stereo unspecified)	NCOA3 inh 62, NR2F2 inh 39 (no result: Gli-Sufu antag) | VP16 Luc counter 30 | NR2F2 inh conf inactive
CN(Cc1ccc(Cl)cc1Cl)C(=O)c1cccc(S(=O)(=O)N2CCN(c3ccccc3)CC2)c1	none
Cc1cc(O)c(Sc2ncn[nH]2)cc1NS(=O)(=O)c1ccc(Cl)cc1	none
CCc1ccc(-c2nnn(CCC(=O)OC)n2)cc1	NCOA2 inhibitor 76, NR2F2 inh 57 | VP16 Luc counter 60 | NR2F2 inh conf 50
COc1ccc(CN2CCN(C(=O)c3ccc(S(=O)(=O)N4CCCCCC4)cc3)CC2)cc1	NR2F2 inh 63 | VP16 Luc counter inactive | NR2F2 inh conf 48
CN(C)CCC(=O)N1C/C(=C/c2ccccc2)C(=O)/C(=C\c2ccccc2)C1	LRH-1 inv ag 81, NCOA2 inhibitor 64, NR2F2 inh 79 | VP16 Luc counter 81 | NR2F2 inh conf 87
CC1(C(=O)Nc2ccccc2)CCN1C(=O)C1(c2ccc(Cl)cc2)CC1 (stereo unspecified)	NR2F2 inh 76 (no result: Gli-Sufu antag) | VP16 Luc counter inactive | NR2F2 inh conf inactive
Cc1nc2ccccc2c2oc(C(=O)N3CCN(C(=O)c4ccco4)CC3)cc12	none
Cc1cc(NC(=O)C(C)C)ncc1NC(=O)c1ccccn1	none
CCCCNC(=O)C[C@H]1C[C@@]2(C(=O)OC)C(=C[C@H](C(C)C)O[C@@H]2C2CC2)N(Cc2ccc(Cl)cc2Cl)C1=O	none (no result: LRH-1 inv ag, NCOA3 inh, SRC1 inh, Gli-Sufu antag)
O=C(c1cccc(Cl)c1)N1CCN(c2ccnc3cc(Cl)ccc23)CC1	NR2F2 inh 49 (no result: LRH-1 inv ag, NCOA3 inh, SRC1 inh, NCOA2 inhibitor, Gli-Sufu antag) | VP16 Luc counter inactive | NR2F2 inh conf inactive
COc1cc(C(C)=O)ccc1OCC(=O)Nc1ccc(C)c(S(=O)(=O)N2CCCCCC2)c1	NR2F2 inh 47.2 | VP16 Luc counter inactive | NR2F2 inh conf inactive
CCOc1ccc(Oc2ccccc2NC(=O)CSCC(=O)Nc2cc(C)on2)cc1	NR2F2 inh 50 | VP16 Luc counter inactive | NR2F2 inh conf 38
CCCCN1CN2Cc3cc(OC)ccc3C2CS1(=O)=O (stereo unspecified)	none (no result: LRH-1 inv ag, NCOA3 inh, SRC1 inh, Gli-Sufu antag)
COc1ccc(C(=O)OCC(=O)c2ccc(C3CCCCC3)cc2)cc1	none
CCc1nc2ccccc2c(C(=O)OCC(=O)Nc2cccc(S(=O)(=O)N3CCOCC3)c2)c1C	NR2F2 inh 64.8 | VP16 Luc counter inactive | NR2F2 inh conf inactive
O=C(NCc1ccccc1)C(=O)NCC1OCCCN1S(=O)(=O)c1cccs1 (stereo unspecified)	none
COc1ccc(-c2cc(C(=O)Nc3cccc(O)c3)no2)cc1	NR2F2 inh 50 | VP16 Luc counter inactive | NR2F2 inh conf inactive
CCOC(=O)[C@]12CCCCC/C=C\1N(Cc1ccc(OC)cc1)C(=O)[C@H]2CC(=O)N1CCCC1	none (no result: LRH-1 inv ag, NCOA3 inh, SRC1 inh, Gli-Sufu antag)
CCNC(=O)C1(C)CCCN(C(=O)c2ccc3sccc3c2)C1 (stereo unspecified)	none (no result: Gli-Sufu antag)
COC(=O)[C@]12C[C@H](CC(=O)NCc3ccc(OC)c(OC)c3)C(=O)N(Cc3cccc4ccccc34)C1=C[C@H](COCc1ccccc1)O[C@@H]2C	none (no result: LRH-1 inv ag, NCOA3 inh, SRC1 inh, Gli-Sufu antag)
O=C(CCc1ccccc1)N[C@H]1[C@@H](OC(=O)c2cnccn2)CCC[C@]12C(=O)N(Cc1ccccc1)c1ccccc12	none (no result: LRH-1 inv ag, NCOA3 inh, SRC1 inh, Gli-Sufu antag)
